# Reference: PubChem BioAssay AID1117291 (Broad Institute, 2014)
# Measured potencies and affinities stand elsewhere. Results filed as inconclusive are left out. A number with no mark means an inactive call.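 The calls were made as follows: active = compound whose fitted half-maximal potency lies at or below double its highest tested dose in every test; inconclusive = tests disagree, or a flat partial loss, or a poor fit; inactive = every test inactive.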
# Test: hepatoma cell viability loss – CellTiter-Glo luminescence, dry powder, set 20, cytotoxicity control, dose response (AID 1117291)
# Details: HepG2 viability, CellTiter-Glo ATP luminescence, 72 h; series mostly up to 26 µM; activity change, negative = cytotoxicity: at the top concentration
row,Compound,"activity change, negative = cytotoxicity"
1,Cc1ccc(NC(=O)NC2(C(=O)N3CCN(c4ccccc4)CC3)CCCCC2)cc1,0.039%
2,COc1ccc(C(=O)Nc2cc(C(F)(F)F)ccc2N2CCCC2)cc1S(=O)(=O)O,-12%
3,CC(=O)N1CCN(C(=O)C2(NC(=O)Nc3ccc(C)cc3)CC2)CC1,-23.3%
4,CC(=O)N1CCN(C(=O)C2(NC(=O)Nc3ccccc3)CCCC2)CC1,5%
5,CC(=O)N1CCN(C(=O)C2CCCN2C(=O)Nc2ccc(C)cc2)CC1 (stereo unspecified),-7.76%
6,Cc1ccc(NC(=O)NC2(C(=O)N3CCOCC3)CCCCC2)cc1,-22.2%
7,O=S(=O)(Nc1cc(C(F)(F)F)ccc1N1CCCCC1)c1ccccc1,-7%
8,COc1ccc(C(=O)Nc2cc(C(F)(F)F)ccc2N2CCOCC2)cc1S(=O)(=O)O,-8.25%
9,N#Cc1ccc(S(=O)(=O)Nc2cc(C(F)(F)F)ccc2N2CCCCC2)cc1,-15.7%
10,O=S(=O)(Nc1cc(C(F)(F)F)ccc1N1CCCCC1)c1ccc(F)cc1,-27.5%
11,CC(=O)N1CCN(C(=O)C2(NC(=O)Nc3cccc(C(F)(F)F)c3)CCCCC2)CC1,-9.88%
12,CC(=O)N1CCN(C(=O)C2(NC(=O)Nc3ccc(C(F)(F)F)cc3)CCCC2)CC1,-26.9%
13,Cc1ccccc1S(=O)(=O)Nc1cc(C(F)(F)F)ccc1N1CCCCC1,-22.7%
14,COc1ccc(C2=NN(c3ccc(C(=O)O)cc3)C(c3ccc(OC)c(OC)c3)C2)cc1 (stereo unspecified),-15.3%
15,COc1ccc(C(=O)Nc2cc(C(F)(F)F)ccc2N2CCCCC2)cc1S(=O)(=O)O,-13.2%
16,O=S(=O)(Nc1cc(C(F)(F)F)ccc1N1CCCCC1)c1ccc(Br)cc1,-18%
